This is a sample that favours compounds with a hit; in the whole collection about 8% have one here.
SW480 rerep: A quantitative high throughput screen for small molecules that induce DNA re-replication in SW480 colon adenocarcinoma cells; SW480 DNA re-replication, Hoechst DNA content imaging, 48 h; AID 624297, 2012; hit rate 1.8% among 340,000; Potency, µM (doses to about 46.1 µM), for the others: at the highest dose re-replication activation, hits mostly activators; also: % of control where 0% means no effect; nearly all actives have a fitted effect of over 55% in size
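Image-based DNA-content assay: after two days of treatment, nuclei were labelled with the DNA dye Hoechst and imaged, and hits were compounds raising the count of nuclei showing high fluorescence intensity.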
HT1080 IDH1KD tx: qHTS for induction of synthetic lethality in tumor cells producing 2HG: qHTS for the HT-1080-IDH1KD cell line; HT-1080 IDH1 knockdown viability, ATP luminescence, 48 h; Potency, µM (top dose mostly 46.1 µM), inactives show top-dose activity, negative = toxicity, hits mostly cytotoxic; hit rate 2% among 360,000;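 also: 0% = DMSO wells and -100% = cell-free medium wells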
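Using the IDH1-knockdown HT-1080 line run in the same batch and compound series as the NT line, viability after 48 h at 37 °C was determined by CellTiter-Glo luminescence and expressed as % activity.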
KB-V1 MDR tox: qHTS assay for MDR1-selective chemotherapeutics: Primary screen using the drug-selected MDR subline cells KB-V1. KB-V1 MDR cells viability, CellTiter-Glo, 72 h. Potency, µM (highest dose often 46.1 µM), most hits filed as cytotoxic. hit rate 3.4% among 400,000; also: % is scaled to controls: 0 for no effect and ±100 for the full control effect; nearly all actives have a fitted effect of over 60% in size
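Cells of the MDR subline KB-V1 are plated, dosed with compound at multiple concentrations, and incubated 72 h at 37 degrees C; CellTiter-Glo is then added and luminescence read after 10 min.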
HT1080-NT tox: qHTS for induction of synthetic lethality in tumor cells producing 2HG: qHTS for the HT-1080-NT fibrosarcoma cell line; HT-1080-NT fibrosarcoma viability, CellTiter-Glo ATP luminescence, 48 h; Potency, µM (doses to about 46.1 µM), inactives show at the top dose activity, negative = less viability, hits mostly cytotoxic; hit rate 1.6% among 360,000;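 also: NT is the 2HG producing partner of a matched IDH1 knockdown line; 0% = DMSO-treated cells and -100% = media-only wells without cells; nearly all actives have a fitted effect of over 55% in size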
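Compounds were tested in concentration-response format on HT-1080-NT cells for 48 hours at 37 degrees C. Cell viability came from CellTiter-Glo luminescence; curves were classified by r2, response magnitude and activity.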
KB-3-1 cytotox: qHTS assay for MDR1-selective chemotherapeutics: Primary screen using the parental adenocarcinoma cell KB-3-1 | KB-3-1 viability, CellTiter-Glo ATP luminescence, 72 h | Potency, µM (top dose mostly 46.1 µM), hits mostly cytotoxic | hit rate 1.4% among 400,000 | AID 1347075, 2019; also: % is scaled to controls: 0 for no effect and ±100 for the full control effect; nearly all actives have a fitted effect of over 60% in size
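Using CellTiter-Glo luminescence, growth of non-resistant KB-3-1 adenocarcinoma cells is assessed 72 h after pin-tool compound addition at 37 °C. Normalized responses across the concentration series yield fitted curves.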
MCF10A rereplic: A quantitative high throughput screen for small molecules that induce DNA re-replication in MCF 10a normal breast cells. Potency, µM (doses to about 46.1 µM), for the others: at the highest dose activity, positive = re-replication, most hits filed as activators. AID 624296, 2012. hit rate 2.9% among 350,000. MCF 10A DNA re-replication, Hoechst nuclear intensity, 48 h; also: % of control where 0% means no effect; nearly all actives have a fitted effect of over 50% in size
An asterisk follows results filed as active; [ ] = dose if it differs, or a comment. Calls follow the shape of the dose curve; as a rule, active = well fitted curve in the direction sought with a large enough effect; inconclusive = small, poorly fitted or top-dose-only effect, or another doubt; inactive = no such curve, though single readings can be large; an effect the other way counts as inactive or inconclusive. Potency is read from the fitted curve at half-maximal effect.

Results for CCOc1ccccc1CN1CCN(C2CCOCC2)CC1CCO (stereo not drawn) ?
SW480 rerep: 7%[1.84 µM]; HT1080 IDH1KD tx: 5%; KB-V1 MDR tox: inactive; HT1080-NT tox: 2%; KB-3-1 cytotox: inactive; MCF10A rereplic: 2%

How did Cc1nn(Cc2ccccc2)c(C)c1NC(=O)c1cc(-c2cccs2)on1 do in these assays?
SW480 rerep: 2%; HT1080 IDH1KD tx: inconclusive; KB-V1 MDR tox: 4.1µM*; HT1080-NT tox: -2%; KB-3-1 cytotox: inactive; MCF10A rereplic: inconclusive

Results for CCCNC(=O)C(Cc1ccccc1)NS(=O)(=O)c1ccc2c(c1)c(=O)n(C)c(=O)n2C (stereo not drawn) ?
SW480 rerep: -6%; HT1080 IDH1KD tx: -1%; KB-V1 MDR tox: inactive; HT1080-NT tox: 1%; KB-3-1 cytotox: inactive; MCF10A rereplic: 3%

What do the screens show for `CCC(C)c1ccccc1NC(=O)COC(=O)c1ccc2[nH]c3c(c2c1)CCCC3` (stereo not drawn)?
SW480 rerep: inconclusive; HT1080 IDH1KD tx: inconclusive; KB-V1 MDR tox: 21µM*; HT1080-NT tox: -30%; KB-3-1 cytotox: inconclusive; MCF10A rereplic: 8.2µM*

What do the screens show for `O=C(C1CCCCC1)N1CCC(c2nc3c(nnn3Cc3ccccc3Cl)c(=O)[nH]2)CC1`?
SW480 rerep: -1%; HT1080 IDH1KD tx: -1%; KB-V1 MDR tox: inactive; HT1080-NT tox: -9%; KB-3-1 cytotox: inactive; MCF10A rereplic: 3%

How did COc1cc(CN2CCC(C(=O)NC(c3ccc(F)cc3)c3ncccc3C)CC2)cc(OC)c1 (stereo not drawn) do in these assays?
HT1080 IDH1KD tx: -25%; KB-V1 MDR tox: inactive; HT1080-NT tox: -18%; KB-3-1 cytotox: inactive

How did Cc1ccc(Cn2c(=N)c(C(=O)NCCN3CCOCC3)cc3c(=O)n4ccccc4nc32)cc1 do in these assays?
SW480 rerep: inconclusive; HT1080 IDH1KD tx: -1%; KB-V1 MDR tox: inactive; HT1080-NT tox: 7%; KB-3-1 cytotox: inactive; MCF10A rereplic: 0.58µM*

How did Cc1nn(-c2ccccc2)c2nc(Cl)c(C(=O)O)cc12 do in these assays?
SW480 rerep: -6%; HT1080 IDH1KD tx: 3%; KB-V1 MDR tox: inactive; HT1080-NT tox: 6%; KB-3-1 cytotox: inactive; MCF10A rereplic: 0%

What do the screens show for `O=C(NC(=S)Nc1cccc(Cl)c1N1CCCCC1)c1cccs1`?
SW480 rerep: inconclusive; HT1080 IDH1KD tx: 10µM*; KB-V1 MDR tox: inconclusive; HT1080-NT tox: 3.5µM*; KB-3-1 cytotox: inconclusive; MCF10A rereplic: 3.3µM*

Results for O=C(NCC1CCCO1)C1CCN(C2CCN(Cc3cccs3)CC2)CC1 (stereo not drawn) ?
SW480 rerep: -3%; HT1080 IDH1KD tx: -1%; KB-V1 MDR tox: inactive; HT1080-NT tox: -3%; KB-3-1 cytotox: inactive; MCF10A rereplic: 25%

How did O=Cc1cc2ccccc2nc1SCc1ccc(Cl)c(Cl)c1 do in these assays?
SW480 rerep: inconclusive; HT1080 IDH1KD tx: 5.8µM*; KB-V1 MDR tox: 5.8µM*; HT1080-NT tox: 4.1µM*; KB-3-1 cytotox: 4.6µM*; MCF10A rereplic: inconclusive

Results for COc1cccc(C(=O)NC2CC3CCCC(C2)N3CC(=O)Nc2ccccc2C(F)(F)F)c1 (stereo not drawn) ?
SW480 rerep: 16µM*; HT1080 IDH1KD tx: inconclusive; KB-V1 MDR tox: inactive; HT1080-NT tox: inconclusive; KB-3-1 cytotox: inconclusive; MCF10A rereplic: inconclusive

What do the screens show for `CCOC(=O)CN(C(=O)CNC(=O)c1cccs1)C(C(=O)NC1CCCCC1)c1cccs1` (stereo not drawn)?
SW480 rerep: -3%; HT1080 IDH1KD tx: 1%; KB-V1 MDR tox: 21µM*; HT1080-NT tox: 17%; KB-3-1 cytotox: inactive; MCF10A rereplic: 0%

What do the screens show for `COc1ccc(-n2nc([N+](=O)[O-])c(=NCc3ccco3)n2O)cc1`?
SW480 rerep: -3%; HT1080 IDH1KD tx: 4%; KB-V1 MDR tox: inactive; HT1080-NT tox: 9%; KB-3-1 cytotox: inactive; MCF10A rereplic: -2%

Results for CCCOc1c(OC)cccc1C1CC(=O)Nc2cc3c(cc21)OCO3 (stereo not drawn) ?
SW480 rerep: 16µM*; HT1080 IDH1KD tx: -9%[9.24 µM]; KB-V1 MDR tox: 16µM*; HT1080-NT tox: inconclusive; KB-3-1 cytotox: 10µM*; MCF10A rereplic: 5.8µM*

Results for O=C(COc1ccc(/C=N/NC(=O)c2cc3ccccc3o2)cc1Br)Nc1ccccc1 ?
SW480 rerep: inconclusive; HT1080 IDH1KD tx: -2%; KB-V1 MDR tox: inconclusive; HT1080-NT tox: -25%; KB-3-1 cytotox: 13µM*; MCF10A rereplic: inconclusive

Results for CCOc1cccc(-c2nnc3sc(-c4cccs4)nn23)c1 ?
SW480 rerep: -3%; HT1080 IDH1KD tx: 8%; KB-V1 MDR tox: 5.2µM*; HT1080-NT tox: -3%; KB-3-1 cytotox: inactive; MCF10A rereplic: 12%

How did Cc1[nH]n(-c2ccccc2)c(=O)c1N=Nc1ccccc1C(=O)O do in these assays?
SW480 rerep: -16%; HT1080 IDH1KD tx: 7%; KB-V1 MDR tox: inactive; HT1080-NT tox: 0%; KB-3-1 cytotox: inactive; MCF10A rereplic: 27%

How did C/C(=N\Nc1nc2ccccc2s1)c1ccc(Br)s1 do in these assays?
SW480 rerep: -6%; HT1080 IDH1KD tx: inconclusive; KB-V1 MDR tox: inconclusive; HT1080-NT tox: inconclusive; KB-3-1 cytotox: inactive; MCF10A rereplic: inconclusive

What do the screens show for `Cc1ccc(NC(=O)c2sc3nc(C)nc(N4CCN(c5ccccn5)CC4)c3c2C)c(C)c1`?
SW480 rerep: 11%; HT1080 IDH1KD tx: -9%; KB-V1 MDR tox: inactive; HT1080-NT tox: -4%; KB-3-1 cytotox: inactive; MCF10A rereplic: inconclusive

Results for c1ccc(CNc2nc(N3CCN(Cc4ccccc4)CC3)nc3ccccc23)cc1 ?
SW480 rerep: inconclusive; HT1080 IDH1KD tx: 21µM*; KB-V1 MDR tox: 23µM*; HT1080-NT tox: inconclusive; KB-3-1 cytotox: inconclusive; MCF10A rereplic: 7.3µM*

Results for Cc1ccc(S(=O)(=O)Nc2ccccc2O)cc1 ?
HT1080 IDH1KD tx: 8%; KB-V1 MDR tox: inactive; HT1080-NT tox: -1%; KB-3-1 cytotox: inactive
